High-throughput results: PubChem, several laboratories
WT yeast gro inh – growth inhibition of WT yeast, mitochondrial fusion screen; inhibition, % at 10 µM; mitochondrial fusion phenotypic screen, WT strain; actives 2.1% (n = 190,000); AID 1362; in the data active = inhibition above about 58%; tested in S. cerevisiae
Insulin prom up – MIN6 insulin promoter up-regulation; MIN6 insulin promoter-GFP reporter, high-content imaging; hits give high values; z-score at 5 µM; actives 0.3% (n = 190,000); AID 1625;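 active = z-score above 3 at 5 µM with at least 500 cells counted in the well; inconclusive = wells under 500 cells, flagged as cytotoxic or low count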
Lmaj promast – Leishmania major promastigote growth inhibition | inhibition, % at 10 µM | Leishmania major promastigotes, resazurin fluorescence viability | actives 9% (n = 200,000) | AID 1063; in the data active = inhibition above about 50%;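 note: promastigotes grown with compound for 44 hours at 28 °C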
Cl transport mod – KCC2 (human) Cl- transport modulation | KCC2 cells, thallium flux FluoZin-2 fluorescence | B-score of Tl+ flux slope (higher = more flux/activation; lower = inhibition) at 10 µM | actives 2.2% (n = 190,000);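 active = thallium flux slope and its plate-corrected score both differing from the plate sample mean at a set confidence after two filtering rounds, in either direction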;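 note: slope of fluorescence scaled to starting intensity during 10 to 20 s after thallium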
ROMK primary – modulators of human ROMK potassium channel; AID 1918; B-score at 10 µM; actives 2% (n = 130,000); P48048; Tet-inducible ROMK, thallium flux fluorescence; actives lie on both sides;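 active = signal ratio slope over the read window, or its plate-corrected B-score, at least 3 SD from the plate mean, either direction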;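 note: B-score of the F/F0 ratio slope over 7 to 12 s after thallium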
Target sequence (P48048 whole entry, looked up): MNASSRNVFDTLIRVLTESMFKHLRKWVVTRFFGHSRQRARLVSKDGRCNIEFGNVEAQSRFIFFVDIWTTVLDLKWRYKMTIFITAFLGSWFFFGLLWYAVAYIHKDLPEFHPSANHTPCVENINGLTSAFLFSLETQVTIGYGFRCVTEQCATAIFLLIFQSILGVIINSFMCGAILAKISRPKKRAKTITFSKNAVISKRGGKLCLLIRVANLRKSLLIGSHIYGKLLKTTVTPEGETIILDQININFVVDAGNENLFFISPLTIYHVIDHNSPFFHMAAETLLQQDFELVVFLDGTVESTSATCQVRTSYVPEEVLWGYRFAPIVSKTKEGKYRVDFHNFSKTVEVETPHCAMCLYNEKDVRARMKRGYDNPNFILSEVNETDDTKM
Insulin prom inh – TRM-6 insulin promoter activity inhibition. TRM-6 cells (human fetal islet line), insulin promoter-eGFP reporter, imaging; reporter expression induced with tamoxifen. inhibition, % at 2 µM. actives 0.9% (n = 130,000);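 active = inhibition above the mean plus 3 SD, with well images judged a real hit on visual review, cut at about 60% in these data, passing the limit was not always enough; inconclusive = inhibition over the cutoff but images rejected on review; inactive = inhibition not above the cutoff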
Of the large screens only hits and unclear results are named; the others gave an inactive call. An excerpt weighted towards active compounds, which were near 12% of everything screened.

COC(=O)c1ccc(NC(=O)COC(=O)c2cccc3c(=O)c(C)c(-c4ccccc4)oc23)cc1	none (no result: ROMK primary, Insulin prom inh)
Cn1c(CNc2nc3ccccc3n2CCN2CCCCC2)nc2ccccc21	Lmaj promast 99.4 (no result: ROMK primary)
Cc1cc(C)c2oc(-c3ccc(C)c(NC(=S)NC(=O)/C=C/c4ccco4)c3)nc2c1	Lmaj promast 71.3 (no result: Cl transport mod, ROMK primary)
O=C(Cc1c2ccccc2nc2ccccc12)c1ccccc1	Insulin prom inh 61.1
Cc1ccc(CNC(=O)CN(c2cccc([N+](=O)[O-])c2)S(C)(=O)=O)cc1	none (no result: Insulin prom inh)
CCCOc1ccc(CCC(=O)O)cc1	none (no result: Insulin prom inh)
CC1=CC(C)(C)Nc2ccc(OS(=O)(=O)c3ccc(C)cc3)cc21	Lmaj promast 94 (no result: ROMK primary)
CCOc1ccc(S(=O)(=O)N/N=C(\C)C2CCCCC2)cc1	Lmaj promast 54.9 (no result: ROMK primary)
O=C(CSc1n[nH]c(=O)[nH]c1=O)c1ccc(Cl)cc1Cl	none (no result: WT yeast gro inh, Lmaj promast, ROMK primary, Insulin prom inh)
O=[N+]([O-])c1ccc(/C=C/c2nc3ccc([N+](=O)[O-])cc3[nH]2)cc1	none (no result: ROMK primary, Insulin prom inh)
Cc1cc(C)cc(N2C(=O)CC(n3ccnc3)C2=O)c1 (centres undefined)	none (no result: ROMK primary)
Cc1cc(C)n(-c2nc(-c3ccc(Cl)c(Cl)c3)cs2)n1	none (no result: ROMK primary)
COc1cc(C)c(C)cc1S(=O)(=O)N1CCCCC1c1cccnc1 (centres undefined)	Lmaj promast 92.2
Fc1ccccc1/C=N/NC(=S)Nc1ccc(Cl)cc1Cl	Cl transport mod 15 (no result: ROMK primary)
Cc1onc(-c2ccccc2)c1C(=O)NC(=S)NNC(=O)c1ccc(O)cc1O	Lmaj promast 92 (no result: ROMK primary)
Cc1ccc(CC2(O)CC(C)N(C)CC2C)c(C)c1 (centres undefined)	Lmaj promast 69 (no result: ROMK primary)
COC(=O)C(C)N(C(=O)c1ccc(C(=O)c2ccccc2)cc1)c1c(C)cccc1C (centres undefined)	Lmaj promast 99 (no result: Insulin prom up, Cl transport mod)
COc1cccc2c3c(c(C)nc12)CCN3c1ccccc1	Lmaj promast 78 (no result: Insulin prom up)
Cn1c(Sc2ccc(Br)cc2)c(C=O)c2ccccc21	Lmaj promast 57 (no result: Cl transport mod, ROMK primary)
CCNc1nnc(-c2ccc(C)cc2)o1	none (no result: ROMK primary)
CCOC(=O)N1CCN(C(=O)C2CCN(S(=O)(=O)c3cc(Cl)ccc3Cl)CC2)CC1	Lmaj promast 98.8
COc1cc(/C=N/NC(=O)COc2cc(C)cc(C)c2)ccc1OS(=O)(=O)c1ccc(C)cc1	none (no result: ROMK primary)
O=C(O)CCSc1nnc(SCC(=O)NCC(F)(F)F)s1	Lmaj promast 62.7
c1ccc2c(c1)ncn2CCCOc1ccc2c(c1)CCC2	WT yeast gro inh 65 (no result: Cl transport mod)
O=C(NCCN1CCN(C(=O)c2cccs2)CC1)C(=O)Nc1ccc(Br)cc1	Lmaj promast 73.4 (no result: WT yeast gro inh, Insulin prom up)
CC1=NN(C(=O)COc2ccc(C)c(C)c2)C(O)(c2ccccc2)C1 (centres undefined)	none
CC(C)CCN1CCN(Cc2nc3c(s2)CCCC3)CC1CCO (centres undefined)	Lmaj promast 74.9 (no result: Insulin prom inh)
CCOc1cc(NC(=S)Nc2ccccc2)c(OCC)cc1NC(=O)c1ccc(OC)cc1	Lmaj promast 96.3 (no result: Insulin prom up, Cl transport mod, ROMK primary)
O=C1C2C3C=CC(C3)C2C(=O)N1CCc1ccccc1 (centres undefined)	Insulin prom up 3.33
Cc1cc(C(F)(F)F)c2c(=O)[nH]c(=O)n(Cc3ccccc3)c2n1	Cl transport mod -4.3 (no result: ROMK primary)
CCSc1nc2c(c(=O)[nH]c(=O)n2C)n1CC(O)COc1ccccc1 (centres undefined)	none
Cc1sc2ncnc(NCCCn3ccnc3)c2c1C	Lmaj promast 55.3
Cc1cc(C)c(S(=O)(=O)N2CCCCCC2)cc1Br	none (no result: Insulin prom inh)
S=C(Nc1ccccc1Cl)N(Cc1cccnc1)Cc1ccco1	Lmaj promast 94.9 (no result: Insulin prom inh)
CC(C)c1ccccc1OCC(=O)NCC(c1cccs1)N1CCOCC1 (centres undefined)	none (no result: Cl transport mod, ROMK primary)
COc1ccccc1N1CCc2c(C)nc3c(OC)cccc3c21	Lmaj promast 89 (no result: ROMK primary, Insulin prom inh)
CN1C(=S)SC(/[N+]([O-])=C/c2c(F)cccc2Cl)C1(C)C (centres undefined)	none (no result: WT yeast gro inh, Lmaj promast, Cl transport mod, ROMK primary, Insulin prom inh)
O=C(N/N=C/c1cc([N+](=O)[O-])ccc1O)C1C2CCCCC21 (centres undefined)	Lmaj promast 92 (no result: Insulin prom inh)
CCCS(=O)(=O)N1CCN(S(=O)(=O)c2ccc(F)cc2)CC1	none (no result: Cl transport mod, ROMK primary)
